The results in this text go back to paper PMC7819943, “Rice protein-binding microarrays: a tool to detect cis-acting elements near promoter regions in rice”.

Whole data set: some 68,000 sequences, median “fluorescence intensity (a.u.)” near 9,100, cut for the highest 2% near 16,000. The sample as a whole holds a higher share of the highest values than the screen did.

Sequence of OsWRKY34 (Q0JBA9 entry or part of it): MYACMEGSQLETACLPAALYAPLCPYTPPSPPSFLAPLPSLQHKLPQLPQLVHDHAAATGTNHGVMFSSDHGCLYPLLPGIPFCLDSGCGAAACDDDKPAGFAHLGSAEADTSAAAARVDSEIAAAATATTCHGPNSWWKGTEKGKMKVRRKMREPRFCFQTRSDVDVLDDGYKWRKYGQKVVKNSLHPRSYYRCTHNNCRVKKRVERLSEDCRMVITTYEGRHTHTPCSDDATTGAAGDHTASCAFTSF

In this assay the target is OsWRKY34 (Oryza sativa, UniProt Q0JBA9 1-250). Nature of the assay: protein-binding microarray (RPBM); PBS, 2% BSA, 51.3 ng/ul salmon testes DNA, 50 uM zinc acetate, 200 nM TF, 25 C, 1 h; high values mean tight binding. Conditions: protein: recombinant; tags: N-terminal polyhistidine and DsRed monomer fusion (pET32a); label: CyDye5-dUTP incorporated in the synthesized complementary strand; 3' TTTTT single-stranded linker to array surface; dsDNA, one strand shown. The essentials:
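A custom Agilent array was converted to double-stranded form by primer extension with Cy5-dUTP and blocked with 2% BSA. Protein at 200 nM in PBS with 2% BSA, salmon testes DNA and 50 µM zinc acetate was applied for 1 h at 25 °C, followed by washing. The proteins were polyhistidine–DsRed N-terminal fusions of transcription factors, expressed in E. coli BL21-CodonPlus and Ni–NTA-purified. The binding signal is per-feature fluorescence intensity (arbitrary units) from an Axon 4000B scanner.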
In the case of “TACTTGGCTATACTATTAAACTTGCTCTCGCACCATCTTTCGGAGTCACCTAGTGCAG”, the binding signal is 9680 fluorescence intensity (a.u.).
Next, “GAACGGTCAAACATGTGTTAAAAAGTCAACGGTGTTAAACCGGAGTCACCTAGTGCAG”: 9470 fluorescence intensity (a.u.); “ACCATCACTTTTACTCTCTTTCTGCCTTAAAATCTCAATACGGAGTCACCTAGTGCAG”: 8590 fluorescence intensity (a.u.); “GGAGGGGTTGGAAAAATTCGGTGTTCGTGGCCGCCTTCACCGGAGTCACCTAGTGCAG”: 13400 fluorescence intensity (a.u.).
On to “TCCTTCTCTGACTCTGTCTTGGCCATCCTATTCCTAGCTCCGGAGTCACCTAGTGCAG”, for which the binding signal was 10600 fluorescence intensity (a.u.).
Next, “GAGATGGATGTGTGGTGATGGCCTAGGATGTGGGATGGATCGGAGTCACCTAGTGCAG”: 8160 fluorescence intensity (a.u.); “GTGCTTGTGTGGCGCGTGTGCTTGTCACAGACTCTGCTCCCGGAGTCACCTAGTGCAG”: 8660 fluorescence intensity (a.u.).
Next, “ACCTGTATTTGTCATTATTTAGTGGACTCTGCTTAGTTCTCGGAGTCACCTAGTGCAG”: 19300 fluorescence intensity (a.u.); “ATCCTTTTCTTTGGCAGTCCTTGATCCCAGATCCACATTTCGGAGTCACCTAGTGCAG”: 9820 fluorescence intensity (a.u.).
Next, “ACAACCGCACATACGCCACGGCCCACTCCTCCTTCTCGCCCGGAGTCACCTAGTGCAG”: 9350 fluorescence intensity (a.u.).
Regarding “TTCACACCGTCGTATTTGCCACTTTACTGACGCTCGAAGCCGGAGTCACCTAGTGCAG”, the binding signal is 8060 fluorescence intensity (a.u.).
Next, “ATTGTTTTTTTTCTTTCTTTTTGCAAATCTCGCTTCGCTTCGGAGTCACCTAGTGCAG”: 8540 fluorescence intensity (a.u.).
Next, “ATTTTGGGACAGAGGTAGCAGTGAACTACACGTACCTTGTCGGAGTCACCTAGTGCAG”: 21500 fluorescence intensity (a.u.); “CCCCATTCACTTCCACAGACAAGTAGCATCACCTTTCAGTCGGAGTCACCTAGTGCAG”: 8710 fluorescence intensity (a.u.); “ACTACAGTCCCTCGCCATGCATGCGCCGTCAGATGTCCAACGGAGTCACCTAGTGCAG”: 11500 fluorescence intensity (a.u.).
Next, “GTGGTTGGTTGGTGCGGTTGCGGCGGGTGATCGAACGATGCGGAGTCACCTAGTGCAG”: 12100 fluorescence intensity (a.u.); “TTCTCCCTTTATTTTTGTTTATATAATTTCCAGATCAAAGCGGAGTCACCTAGTGCAG”: 8890 fluorescence intensity (a.u.); “TAATGACTTATCCTGCGGTGAAAAATCTTCATCTTCGTATCGGAGTCACCTAGTGCAG”: 8160 fluorescence intensity (a.u.).
With “CTTTTTCCTTGCAATCGTGATTCTTTTTTTTTTCCCTTTTCGGAGTCACCTAGTGCAG”, the binding signal is 17400 fluorescence intensity (a.u.).
Next, “TTGTACTACTATTTCTTCATGTTACATAATTCTCCTTGTTCGGAGTCACCTAGTGCAG”: 8540 fluorescence intensity (a.u.); “TCCTTTTTTTTGGGTGCTTTTCTTTTGTATAGCACTGTACCGGAGTCACCTAGTGCAG”: 65500 fluorescence intensity (a.u.).
For the sequence “ACTTTTTAAATATGTTTGACCGTTCGTCTTATTCAAAAACCGGAGTCACCTAGTGCAG”, the binding signal is 9990 fluorescence intensity (a.u.).
Next, “CAGTTTTTGAGGTAGAAGGGTATCATTGTAATTTTGCATCCGGAGTCACCTAGTGCAG”: 8850 fluorescence intensity (a.u.); “GGGAGGGCAACTGAAGAGGAGTGGCGAGGGAGGGCTTTTGCGGAGTCACCTAGTGCAG”: 12200 fluorescence intensity (a.u.).
Next, “GGCGGCGGAGGAGGAGGAGGCGCGAGGGGAGGCGAGCATGCGGAGTCACCTAGTGCAG”: 8150 fluorescence intensity (a.u.); “CACCGGTTCTTCGCCTTCGTCACCGTCGCCGGCGGCGCCACGGAGTCACCTAGTGCAG”: 8450 fluorescence intensity (a.u.); “CTCGTCGTCGCCTCCGCTCCTTGCGCCATCTCGCGGCGCCCGGAGTCACCTAGTGCAG”: 9480 fluorescence intensity (a.u.).
Next, “CCGTTGACTTTTTAACTAATGTTTAACCATTCATTTTATTCGGAGTCACCTAGTGCAG”: 28900 fluorescence intensity (a.u.); “CAATGACCTTTTTTTTTCCTCTCTCTGTTGCTTCCGATATCGGAGTCACCTAGTGCAG”: 8500 fluorescence intensity (a.u.); “CATCGTTGACCAAGAATAAGAACAGCGAATTTGCATAATGCGGAGTCACCTAGTGCAG”: 14700 fluorescence intensity (a.u.).
In the case of “TTTCCGCATTTCCGCTCCTCTCTTTTTTACCCTTGACATGCGGAGTCACCTAGTGCAG”, the binding signal is 8530 fluorescence intensity (a.u.).
Next, “AGCTTTCACCTCATTAAGACCGGTATCTGTTGAGACTTGACGGAGTCACCTAGTGCAG”: 8860 fluorescence intensity (a.u.).
Next, “GGTGGGACGTGGTGGGCGTCAAGGCGGCGGTGGGAGGGGACGGAGTCACCTAGTGCAG”: 20400 fluorescence intensity (a.u.).
Consider “CCAATTTTTTTTTCTCCTTTTGCTTTTTTTCATCAAGAACCGGAGTCACCTAGTGCAG”, for which the binding signal is 8740 fluorescence intensity (a.u.).
Next, “CCATCCCGCCGCCACCGCCGCCGCCGCCGCCTCATCCTCCCGGAGTCACCTAGTGCAG”: 9300 fluorescence intensity (a.u.); “CTCTCTCTCTCTCTCTCTCTCTCTCTCTTCGCCGCGCGGCCGGAGTCACCTAGTGCAG”: 18300 fluorescence intensity (a.u.); “TTTGTCGTTGCTTCCCTTCTTGGAGACCTTGCCTTGAAGACGGAGTCACCTAGTGCAG”: 8090 fluorescence intensity (a.u.).
Next, “GGTTTTGTGATTTTGACACCCATTCAGGTTCGTTGTTTTTCGGAGTCACCTAGTGCAG”: 11900 fluorescence intensity (a.u.); “GCCTATTCTTTTCGCCACCGCTATCGCCACACATCACGGACGGAGTCACCTAGTGCAG”: 17500 fluorescence intensity (a.u.); “CTGTATCCCCATTCGCTGTCAAAATTCAATTCACTGTCTTCGGAGTCACCTAGTGCAG”: 9640 fluorescence intensity (a.u.).
Next, “GGGGATTTTTTTTTCGGATCCAGAACGATCAGAGAGGGAGCGGAGTCACCTAGTGCAG”: 9300 fluorescence intensity (a.u.); “TTCGTTTCTGGCTTTTTCGTCGTGTTCCGATTTCAATCTCCGGAGTCACCTAGTGCAG”: 12700 fluorescence intensity (a.u.).
